Columns and labels:
[1] = target: T1, Ephrin type-B receptor 2 (Homo sapiens) (UniProt P29323); conditions: at 1 µM
T1 sequence (whole entry): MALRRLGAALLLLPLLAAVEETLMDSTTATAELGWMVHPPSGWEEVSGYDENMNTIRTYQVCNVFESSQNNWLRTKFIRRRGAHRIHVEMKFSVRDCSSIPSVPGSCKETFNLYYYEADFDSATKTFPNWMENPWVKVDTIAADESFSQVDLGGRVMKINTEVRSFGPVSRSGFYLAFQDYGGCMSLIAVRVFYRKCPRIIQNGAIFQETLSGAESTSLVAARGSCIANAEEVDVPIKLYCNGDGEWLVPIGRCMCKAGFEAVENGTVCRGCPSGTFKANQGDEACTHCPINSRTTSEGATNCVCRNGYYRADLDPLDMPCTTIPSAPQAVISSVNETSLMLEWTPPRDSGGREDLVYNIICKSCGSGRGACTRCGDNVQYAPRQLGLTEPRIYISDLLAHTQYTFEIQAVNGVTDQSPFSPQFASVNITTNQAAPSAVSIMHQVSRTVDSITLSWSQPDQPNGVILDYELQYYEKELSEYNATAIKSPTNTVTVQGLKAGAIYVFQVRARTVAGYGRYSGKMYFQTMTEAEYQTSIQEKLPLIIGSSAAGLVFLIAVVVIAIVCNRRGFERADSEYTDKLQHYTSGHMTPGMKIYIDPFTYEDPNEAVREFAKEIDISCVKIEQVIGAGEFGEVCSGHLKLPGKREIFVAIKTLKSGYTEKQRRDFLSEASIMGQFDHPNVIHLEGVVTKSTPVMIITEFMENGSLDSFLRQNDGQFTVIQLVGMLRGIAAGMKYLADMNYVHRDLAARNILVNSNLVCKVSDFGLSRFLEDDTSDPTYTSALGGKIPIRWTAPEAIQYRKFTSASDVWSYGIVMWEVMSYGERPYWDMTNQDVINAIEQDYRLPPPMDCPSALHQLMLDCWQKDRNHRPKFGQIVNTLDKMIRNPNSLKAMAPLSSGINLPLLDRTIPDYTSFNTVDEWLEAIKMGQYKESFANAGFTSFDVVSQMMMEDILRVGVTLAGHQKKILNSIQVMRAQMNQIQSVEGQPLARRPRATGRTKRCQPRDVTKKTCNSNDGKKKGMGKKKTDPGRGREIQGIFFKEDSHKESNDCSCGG

[2] = target: T2, Ephrin type-B receptor 3 (Homo sapiens) (UniProt P54753); conditions: at 0.1 µM
T2 sequence (whole entry): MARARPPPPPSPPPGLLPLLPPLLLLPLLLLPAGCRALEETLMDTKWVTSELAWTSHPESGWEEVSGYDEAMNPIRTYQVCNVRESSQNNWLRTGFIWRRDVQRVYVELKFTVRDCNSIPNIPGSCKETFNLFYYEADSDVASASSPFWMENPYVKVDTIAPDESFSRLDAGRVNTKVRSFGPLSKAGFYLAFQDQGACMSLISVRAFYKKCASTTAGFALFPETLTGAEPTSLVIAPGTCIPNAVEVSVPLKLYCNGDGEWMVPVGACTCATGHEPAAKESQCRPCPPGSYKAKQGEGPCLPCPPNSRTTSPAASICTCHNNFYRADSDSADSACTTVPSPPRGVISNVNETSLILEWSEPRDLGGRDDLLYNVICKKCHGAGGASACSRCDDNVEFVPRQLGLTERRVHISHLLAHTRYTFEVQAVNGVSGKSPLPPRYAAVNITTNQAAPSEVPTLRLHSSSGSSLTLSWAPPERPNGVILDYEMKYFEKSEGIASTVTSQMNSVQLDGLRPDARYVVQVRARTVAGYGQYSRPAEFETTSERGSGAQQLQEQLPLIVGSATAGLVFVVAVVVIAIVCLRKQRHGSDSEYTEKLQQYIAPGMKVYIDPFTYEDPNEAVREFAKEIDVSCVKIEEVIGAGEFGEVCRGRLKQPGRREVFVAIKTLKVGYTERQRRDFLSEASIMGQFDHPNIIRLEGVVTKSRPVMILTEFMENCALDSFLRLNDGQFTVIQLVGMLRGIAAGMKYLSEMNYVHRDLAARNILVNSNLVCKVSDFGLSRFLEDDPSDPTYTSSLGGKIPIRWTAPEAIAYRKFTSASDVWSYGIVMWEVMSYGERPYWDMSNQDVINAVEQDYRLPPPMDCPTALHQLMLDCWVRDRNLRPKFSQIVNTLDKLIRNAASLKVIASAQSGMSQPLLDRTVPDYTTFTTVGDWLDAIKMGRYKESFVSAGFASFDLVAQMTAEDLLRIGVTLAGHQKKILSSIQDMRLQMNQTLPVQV

[3] = target: T2, Ephrin type-B receptor 3 (Homo sapiens); conditions: at 1 µM
[4] = target: T3, Ephrin type-B receptor 4 (Homo sapiens) (UniProt P54760); conditions: at 0.1 µM
T3 sequence (whole entry): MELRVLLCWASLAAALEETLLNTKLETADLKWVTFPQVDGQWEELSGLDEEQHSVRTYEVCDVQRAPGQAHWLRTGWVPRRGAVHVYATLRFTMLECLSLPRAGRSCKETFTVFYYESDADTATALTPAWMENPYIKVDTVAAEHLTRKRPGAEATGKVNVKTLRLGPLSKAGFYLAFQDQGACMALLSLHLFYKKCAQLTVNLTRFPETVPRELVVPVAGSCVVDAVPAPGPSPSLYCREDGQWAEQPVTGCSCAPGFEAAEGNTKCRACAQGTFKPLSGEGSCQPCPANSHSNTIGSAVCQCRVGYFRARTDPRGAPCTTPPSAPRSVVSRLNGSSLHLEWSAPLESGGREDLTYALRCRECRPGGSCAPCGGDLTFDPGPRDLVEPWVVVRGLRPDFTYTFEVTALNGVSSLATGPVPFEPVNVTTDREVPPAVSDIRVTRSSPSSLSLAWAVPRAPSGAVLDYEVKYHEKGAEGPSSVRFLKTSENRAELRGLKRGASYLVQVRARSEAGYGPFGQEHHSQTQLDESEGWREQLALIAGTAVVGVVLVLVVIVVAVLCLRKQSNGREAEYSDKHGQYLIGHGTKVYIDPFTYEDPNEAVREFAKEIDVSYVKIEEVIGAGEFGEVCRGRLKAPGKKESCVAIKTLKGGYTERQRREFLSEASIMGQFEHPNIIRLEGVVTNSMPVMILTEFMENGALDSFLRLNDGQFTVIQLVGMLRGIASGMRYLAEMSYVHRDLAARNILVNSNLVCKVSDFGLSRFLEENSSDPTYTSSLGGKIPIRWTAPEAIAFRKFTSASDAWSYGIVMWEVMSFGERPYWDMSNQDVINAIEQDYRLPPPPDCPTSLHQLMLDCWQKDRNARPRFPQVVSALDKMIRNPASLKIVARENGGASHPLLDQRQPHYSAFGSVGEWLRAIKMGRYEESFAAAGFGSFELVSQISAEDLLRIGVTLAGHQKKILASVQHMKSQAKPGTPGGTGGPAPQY

[5] = target: T3, Ephrin type-B receptor 4 (Homo sapiens); conditions: at 1 µM
[6] = target: Receptor tyrosine-protein kinase erbB-2 (Homo sapiens) (UniProt P04626); conditions: at 0.1 µM
Receptor tyrosine-protein kinase erbB-2 (Homo sapiens), sequence (P04626 whole entry): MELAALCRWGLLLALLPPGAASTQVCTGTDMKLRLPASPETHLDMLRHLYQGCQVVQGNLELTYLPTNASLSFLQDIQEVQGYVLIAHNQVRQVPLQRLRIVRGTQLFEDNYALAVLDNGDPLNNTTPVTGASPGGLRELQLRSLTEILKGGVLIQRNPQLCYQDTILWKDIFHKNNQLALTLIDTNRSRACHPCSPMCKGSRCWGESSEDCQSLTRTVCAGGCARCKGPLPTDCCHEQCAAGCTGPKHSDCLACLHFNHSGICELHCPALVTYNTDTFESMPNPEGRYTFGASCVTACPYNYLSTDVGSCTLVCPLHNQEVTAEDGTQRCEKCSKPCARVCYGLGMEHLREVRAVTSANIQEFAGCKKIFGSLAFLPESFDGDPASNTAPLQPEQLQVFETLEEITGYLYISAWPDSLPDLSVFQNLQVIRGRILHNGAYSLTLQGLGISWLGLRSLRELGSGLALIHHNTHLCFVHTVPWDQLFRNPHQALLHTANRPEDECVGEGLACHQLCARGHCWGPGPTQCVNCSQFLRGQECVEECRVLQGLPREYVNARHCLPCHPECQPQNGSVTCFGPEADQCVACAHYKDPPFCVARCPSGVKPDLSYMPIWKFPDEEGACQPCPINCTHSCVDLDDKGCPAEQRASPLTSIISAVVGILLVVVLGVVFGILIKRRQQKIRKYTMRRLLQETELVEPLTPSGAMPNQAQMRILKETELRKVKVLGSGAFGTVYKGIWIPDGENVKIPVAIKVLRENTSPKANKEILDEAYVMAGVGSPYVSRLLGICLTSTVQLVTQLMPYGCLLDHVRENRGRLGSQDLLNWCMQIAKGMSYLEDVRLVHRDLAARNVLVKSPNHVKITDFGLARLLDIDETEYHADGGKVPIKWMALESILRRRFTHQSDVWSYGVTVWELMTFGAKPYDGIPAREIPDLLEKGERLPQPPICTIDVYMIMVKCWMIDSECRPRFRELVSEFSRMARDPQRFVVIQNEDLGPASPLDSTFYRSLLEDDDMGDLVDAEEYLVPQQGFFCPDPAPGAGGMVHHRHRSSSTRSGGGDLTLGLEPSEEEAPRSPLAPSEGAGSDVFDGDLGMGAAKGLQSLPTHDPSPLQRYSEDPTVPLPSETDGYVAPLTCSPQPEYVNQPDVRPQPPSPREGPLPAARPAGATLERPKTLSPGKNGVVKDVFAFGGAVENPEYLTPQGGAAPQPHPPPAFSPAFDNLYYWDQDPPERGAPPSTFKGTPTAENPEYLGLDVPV

[7] = target: Receptor tyrosine-protein kinase erbB-2 (Homo sapiens) (UniProt P04626); conditions: at 1 µM
[8] = target: Receptor tyrosine-protein kinase erbB-4 (Homo sapiens) (UniProt Q15303); conditions: at 0.1 µM
Receptor tyrosine-protein kinase erbB-4 (Homo sapiens), sequence (Q15303 whole entry): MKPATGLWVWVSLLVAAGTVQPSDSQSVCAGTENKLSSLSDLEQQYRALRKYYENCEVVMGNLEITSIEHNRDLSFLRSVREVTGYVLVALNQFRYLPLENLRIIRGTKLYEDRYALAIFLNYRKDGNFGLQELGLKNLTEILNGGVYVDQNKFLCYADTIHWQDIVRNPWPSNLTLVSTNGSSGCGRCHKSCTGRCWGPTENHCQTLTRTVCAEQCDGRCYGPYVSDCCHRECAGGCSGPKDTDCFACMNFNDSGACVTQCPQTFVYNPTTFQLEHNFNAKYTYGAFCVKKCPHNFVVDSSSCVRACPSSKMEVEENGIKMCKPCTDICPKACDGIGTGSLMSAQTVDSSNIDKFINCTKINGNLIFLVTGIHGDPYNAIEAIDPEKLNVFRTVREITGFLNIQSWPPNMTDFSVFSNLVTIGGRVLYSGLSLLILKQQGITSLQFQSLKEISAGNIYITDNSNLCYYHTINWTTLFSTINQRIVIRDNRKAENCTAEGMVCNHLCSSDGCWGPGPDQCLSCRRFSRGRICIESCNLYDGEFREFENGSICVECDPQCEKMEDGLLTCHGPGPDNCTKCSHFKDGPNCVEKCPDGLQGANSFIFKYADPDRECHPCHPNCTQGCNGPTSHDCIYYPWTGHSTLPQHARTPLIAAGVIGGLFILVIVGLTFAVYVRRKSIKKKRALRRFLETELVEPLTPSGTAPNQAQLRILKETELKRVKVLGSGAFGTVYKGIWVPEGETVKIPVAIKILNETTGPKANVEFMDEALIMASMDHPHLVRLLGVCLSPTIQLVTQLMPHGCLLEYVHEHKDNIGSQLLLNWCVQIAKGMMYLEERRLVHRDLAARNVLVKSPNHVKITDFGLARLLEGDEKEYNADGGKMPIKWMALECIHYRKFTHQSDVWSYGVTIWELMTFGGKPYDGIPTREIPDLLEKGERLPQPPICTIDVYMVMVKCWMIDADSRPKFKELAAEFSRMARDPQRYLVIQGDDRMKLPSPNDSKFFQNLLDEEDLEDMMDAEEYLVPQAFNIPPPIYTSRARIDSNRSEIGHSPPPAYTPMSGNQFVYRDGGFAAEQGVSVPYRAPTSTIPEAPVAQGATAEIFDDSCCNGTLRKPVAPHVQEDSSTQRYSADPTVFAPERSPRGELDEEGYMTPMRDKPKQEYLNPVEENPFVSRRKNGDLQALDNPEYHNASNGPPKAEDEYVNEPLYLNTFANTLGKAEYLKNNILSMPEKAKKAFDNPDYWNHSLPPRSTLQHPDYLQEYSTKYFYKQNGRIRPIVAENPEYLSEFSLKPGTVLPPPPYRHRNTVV

[9] = target: Receptor tyrosine-protein kinase erbB-4 (Homo sapiens) (UniProt Q15303); conditions: at 1 µM
[10] = target: Tyrosine-protein kinase Fer (Homo sapiens) (UniProt P16591); conditions: at 0.1 µM;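 note: reported figures are averaged percent inhibition of FER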
Tyrosine-protein kinase Fer (Homo sapiens), sequence (P16591 whole entry, looked up): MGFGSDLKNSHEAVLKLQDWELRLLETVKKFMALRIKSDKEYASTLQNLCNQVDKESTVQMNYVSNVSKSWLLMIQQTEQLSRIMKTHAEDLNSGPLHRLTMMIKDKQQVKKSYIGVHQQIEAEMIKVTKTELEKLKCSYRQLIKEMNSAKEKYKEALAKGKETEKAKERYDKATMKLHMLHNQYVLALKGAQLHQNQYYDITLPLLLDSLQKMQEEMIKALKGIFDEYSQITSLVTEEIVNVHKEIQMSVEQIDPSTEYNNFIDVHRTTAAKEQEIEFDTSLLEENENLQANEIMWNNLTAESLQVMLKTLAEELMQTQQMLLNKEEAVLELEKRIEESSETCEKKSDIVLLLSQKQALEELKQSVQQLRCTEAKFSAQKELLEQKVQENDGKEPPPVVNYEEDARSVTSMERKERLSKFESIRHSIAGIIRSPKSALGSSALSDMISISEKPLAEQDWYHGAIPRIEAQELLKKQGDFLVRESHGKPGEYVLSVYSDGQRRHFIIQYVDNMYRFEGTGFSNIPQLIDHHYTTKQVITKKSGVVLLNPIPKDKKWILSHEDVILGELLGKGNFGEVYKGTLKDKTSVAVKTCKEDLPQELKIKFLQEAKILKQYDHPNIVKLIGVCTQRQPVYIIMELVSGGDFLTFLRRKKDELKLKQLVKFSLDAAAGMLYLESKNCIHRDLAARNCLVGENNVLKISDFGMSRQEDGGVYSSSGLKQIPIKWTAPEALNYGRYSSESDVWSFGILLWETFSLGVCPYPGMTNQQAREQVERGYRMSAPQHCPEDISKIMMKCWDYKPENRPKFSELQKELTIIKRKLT

| Compound | inhibition [1] [%] | inhibition [2] [%] | inhibition [3] [%] | inhibition [4] [%] | inhibition [5] [%] | inhibition [6] [%] | inhibition [7] [%] | inhibition [8] [%] | inhibition [9] [%] | inhibition [10] [%] |
| --- | --- | --- | --- | --- | --- | --- | --- | --- | --- | --- |
| Fc1ccc(Nc2nccc(-c3c(-c4ccc(C(F)(F)F)cc4)nn4ncccc34)n2)cc1F | 6.54 | 4.44 | 1.93 | 2.27 | 1.26 | -0.32 | -1.28 | 9.22 | 10.4 | 4.97 |
| CC1=C(C(=O)Nc2ccc3[nH]nc(C)c3c2)C(c2ccc(C(F)(F)F)cc2)CC(=O)N1 (stereo not given) | 3.69 | 5.28 | 2.84 | 1.98 | 4.06 | 0.35 | 0.13 | 9.2 | 16 | 1.26 |
| O=C(O[C@H]1CN[C@H](C#Cc2cc3ncnc(Nc4ccc(OCc5cccc(F)c5)c(Cl)c4)c3s2)C1)N1CCOCC1 | 6.81 | 5.55 | 5.83 | 0.52 | 1.52 | 6.98 | 52.8 | 82.2 | 85.3 | 5.92 |
| CNC(=O)c1sc(-n2cnc3cc(OC)c(OC)cc32)cc1OCc1ccccc1C(F)(F)F | 14 | 4.48 | 3.52 | 0.98 | 5.78 | 2.12 | 3.74 | 6.92 | 10.3 | 2.95 |
| CNC(=O)c1ncccc1Nc1nc(Nc2cc3c(cc2OC)CCCN3C(=O)CN(C)C)nc2[nH]ccc12 | 9.33 | 4.77 | -0.74 | 1.64 | 2.22 | 3.4 | 3.24 | 10.7 | 20.2 | 71.3 |
| NS(=O)(=O)c1ccc(N/N=C2\C(=O)Nc3ccc(C(=O)NCc4ccncc4)cc32)cc1 | 11.1 | 3.93 | 2.6 | 1.83 | 4.17 | 2.22 | 6.09 | 6.54 | 7.07 | 2.36 |
| CCCNc1cccc(-n2ncc3c(N/N=C/c4ccncc4)ncnc32)c1 | 9.31 | -1.29 | 1.75 | 1.55 | 5.77 | 2.33 | 4.49 | 11.8 | 43 | -0.72 |
| COc1ccc(-c2nn3ncccc3c2-c2ccnc(Nc3ccc(F)c(F)c3)n2)cc1 | 18.6 | 4.77 | 3.59 | 1.49 | 7.6 | 4.95 | 5.88 | 27.1 | 71.3 | 4.09 |

— ChEMBL document CHEMBL1961873, “Compounds: GSK PKIS; Assays: Nanosyn kinase panel” (2012)
